PubChem BioAssay AID463213 (Sanford-Burnham Center for Chemical Genomics, 2010)
About 4,100 (55%) of roughly 7,400 compounds were called active. The set was probably picked from earlier hits. A selection follows. Values without a mark were called inactive.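 How the source made its calls: active means inhibition of yeast growth at or above a set limit in either of two repeat tests at 20 µM; inactive means the rest.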

Assay: growth inhibitors of tim10-1 mutant yeast, confirmation, single concentration, luminescence, S. cerevisiae (AID 463213)
Conditions: S. cerevisiae tim10-1 ts strain growth, BacTiter-Glo, 24 h; at 20 µM; hits give high values

SMILES | inhibition
Cc1nc2ccccn2c1P(=S)(N1CCCCC1)N1CCCCC1 | 38.4% (active)
N#CC1=C(N)Oc2c(c(=O)oc3ccccc23)C1c1ccccc1OC(=O)c1cccs1 (stereo not given) | 22.8%
CCCCCn1c(=O)c(C(=O)Nc2c(C)n(C)n(-c3ccccc3)c2=O)c(O)c2ccccc21 | 6.15%
O=C1NC(=O)N(c2ccccc2)C(=O)/C1=C/c1ccc([N+](=O)[O-])s1 | 75.3% (active)
COc1cccc(N2C(=O)NC(=O)/C(=C\c3ccc([N+](=O)[O-])s3)C2=O)c1 | 76.5% (active)
